Results filed as inconclusive are left out. The source made the active and inactive calls. How the source made its calls: active means hit-call score of the fitted dose curve at least 0.9, where 1 is the maximum; inconclusive means response in the unintended direction; inactive means score below 0.9.
Assays:
[1] = biological target: Estrogen receptor beta (Homo sapiens) (UniProt Q92731); assay: ATG_hERb_XSP1: Attagene TRANS-FACTORIAL Multi-Species (XSP1) HepG2 Assay for human Estrogen Receptor (ESR2) (AID 2283788)
Chain of Estrogen receptor beta (Homo sapiens) (Q92731 whole entry, looked up, the tested form may be a part): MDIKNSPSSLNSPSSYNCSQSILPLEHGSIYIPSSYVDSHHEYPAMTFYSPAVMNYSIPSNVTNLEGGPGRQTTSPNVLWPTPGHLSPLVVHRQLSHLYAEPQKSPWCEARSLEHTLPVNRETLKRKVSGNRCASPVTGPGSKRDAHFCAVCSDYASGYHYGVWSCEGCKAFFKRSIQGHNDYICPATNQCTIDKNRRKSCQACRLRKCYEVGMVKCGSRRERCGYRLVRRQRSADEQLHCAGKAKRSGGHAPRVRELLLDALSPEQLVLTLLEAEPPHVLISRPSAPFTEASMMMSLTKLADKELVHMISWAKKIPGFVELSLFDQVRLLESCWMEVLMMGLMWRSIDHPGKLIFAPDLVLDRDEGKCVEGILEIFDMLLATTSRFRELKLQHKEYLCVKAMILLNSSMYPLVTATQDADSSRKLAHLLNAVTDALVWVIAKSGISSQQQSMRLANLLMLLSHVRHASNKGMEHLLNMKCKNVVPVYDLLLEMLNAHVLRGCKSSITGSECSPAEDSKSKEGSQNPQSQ
Procedure, shortened: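 Read-out: reporter mRNA induction by RT-PCR, HpaI digestion and capillary electrophoresis fluorescence, fitted in positive direction relative to DMSO baseline. Human liver HepG2 cells expressing ERβ-Gal4 fusion, dosed 24 h, medium containing 3 nM 6-alpha-fluorotestosterone.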

[2] = ATG_M_06_XSP1: Attagene TRANS-FACTORIAL Multi-Species (XSP1) HepG2 Assay for M06 Transcription Factor (Internal Marker) (AID 2283790)
Procedure, shortened: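 Transfected HepG2 multi-reporter system treated 24 h in the presence of 3 nM 6-alpha-fluorotestosterone. The M06 internal marker transcript was quantified by RT-PCR with capillary electrophoresis as a background control, and gain of signal was scored versus DMSO.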

[3] = ATG_M_61_XSP1: Attagene TRANS-FACTORIAL Multi-Species (XSP1) HepG2 Assay for M61 Transcription Factor (Internal Marker) (AID 2283797)
Procedure, shortened: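 HepG2 cells transiently transfected with multiplexed GAL4-driven reporter units, dosed 24 h with 3 nM 6-alpha-fluorotestosterone present. Reporter mRNA quantified by RT-PCR, 6-FAM labelling, HpaI digestion and capillary electrophoresis; internal-marker background control, gain of signal versus DMSO.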

[4] = biological target: Peroxisome proliferator-activated receptor gamma (Homo sapiens) (UniProt P37231); assay: ATG_hPPARg_XSP1: Attagene TRANS-FACTORIAL Multi-Species (XSP1) HepG2 Assay for human Peroxisome Proliferator-activated Receptor gamma (PPARg) (AID 2283800)
Chain of Peroxisome proliferator-activated receptor gamma (Homo sapiens) (P37231 whole entry, looked up, the tested form may be a part): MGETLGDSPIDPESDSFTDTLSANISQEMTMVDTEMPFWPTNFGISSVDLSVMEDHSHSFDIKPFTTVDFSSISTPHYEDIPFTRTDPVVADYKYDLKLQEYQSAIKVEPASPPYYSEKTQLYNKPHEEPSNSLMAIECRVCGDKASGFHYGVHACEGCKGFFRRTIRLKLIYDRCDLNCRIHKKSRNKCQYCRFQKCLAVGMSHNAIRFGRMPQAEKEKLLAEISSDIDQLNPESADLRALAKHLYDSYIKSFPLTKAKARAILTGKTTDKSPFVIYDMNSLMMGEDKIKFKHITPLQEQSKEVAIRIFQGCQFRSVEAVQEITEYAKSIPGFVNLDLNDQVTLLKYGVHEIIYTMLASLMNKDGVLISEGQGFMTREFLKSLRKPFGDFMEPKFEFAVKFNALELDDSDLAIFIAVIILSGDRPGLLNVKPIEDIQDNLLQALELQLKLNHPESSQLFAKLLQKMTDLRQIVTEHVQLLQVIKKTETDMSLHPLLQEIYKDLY
Procedure, shortened: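 HepG2 cells transiently transfected with GAL4-UAS reporter units carrying chimeric NR-Gal4 proteins; 3 nM 6-alpha-fluorotestosterone present. After 24 h dosing, reporter mRNA quantified by RT-PCR and capillary electrophoresis; gain of signal relative to DMSO.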

[5] = tested on: zebrafish Peroxisome Proliferator-activated Receptor gamma (PPARg), gene 557037; assay: ATG_zfPPARg_XSP1: Attagene TRANS-FACTORIAL Multi-Species (XSP1) HepG2 Assay for zebrafish Peroxisome Proliferator-activated Receptor gamma (PPARg) (AID 2283801)
Procedure, shortened: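 HepG2 cells transiently transfected with GAL4-UAS reporter units including a zebrafish PPARg–GAL4 chimera, dosed 24 h with 3 nM 6-alpha-fluorotestosterone present. Reporter mRNA quantified by RT-PCR, FAM labelling, HpaI digestion and capillary electrophoresis; induction versus DMSO.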

[6] = biological target: mouse Peroxisome Proliferator-activated Receptor gamma (PPARg), Pparg (gene 19016) (UniProt P37238); assay: ATG_mPPARg_XSP1: Attagene TRANS-FACTORIAL Multi-Species (XSP1) HepG2 Assay for mouse Peroxisome Proliferator-activated Receptor gamma (PPARg) (AID 2283802)
Chain of mouse Peroxisome Proliferator-activated Receptor gamma (PPARg), Pparg (gene 19016) (P37238 whole entry, looked up, the tested form may be a part): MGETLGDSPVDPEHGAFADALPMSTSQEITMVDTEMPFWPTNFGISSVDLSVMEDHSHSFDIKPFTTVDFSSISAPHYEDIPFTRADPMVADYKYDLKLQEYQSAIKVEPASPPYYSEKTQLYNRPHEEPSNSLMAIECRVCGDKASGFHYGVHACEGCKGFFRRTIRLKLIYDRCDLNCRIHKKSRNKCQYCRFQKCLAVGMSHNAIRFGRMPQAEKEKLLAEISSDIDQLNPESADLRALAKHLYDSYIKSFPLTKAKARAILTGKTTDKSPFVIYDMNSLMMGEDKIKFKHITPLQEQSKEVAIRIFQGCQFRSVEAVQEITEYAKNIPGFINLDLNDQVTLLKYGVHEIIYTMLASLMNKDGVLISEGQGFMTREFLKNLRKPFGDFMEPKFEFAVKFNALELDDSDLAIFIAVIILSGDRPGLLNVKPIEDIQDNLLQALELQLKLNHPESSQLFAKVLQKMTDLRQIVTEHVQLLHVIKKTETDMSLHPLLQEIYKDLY
Procedure, shortened: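 HepG2 cells transiently transfected with GAL4-UAS reporter units driven by mouse PPARg–GAL4 chimera; 3 nM 6-alpha-fluorotestosterone present. After 24 h dosing, reporter mRNA quantified by RT-PCR, fluorescent labelling and capillary electrophoresis; gain of signal versus DMSO.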

[7] = biological target: Nuclear receptor subfamily 1 group I member 2 (Mus musculus) (UniProt O54915); assay: ATG_mPXR_XSP1: Attagene TRANS-FACTORIAL Multi-Species (XSP1) HepG2 Assay for mouse Pregnane X Receptor (PXR) (AID 2283803)
Chain of Nuclear receptor subfamily 1 group I member 2 (Mus musculus) (O54915 whole entry, looked up, the tested form may be a part): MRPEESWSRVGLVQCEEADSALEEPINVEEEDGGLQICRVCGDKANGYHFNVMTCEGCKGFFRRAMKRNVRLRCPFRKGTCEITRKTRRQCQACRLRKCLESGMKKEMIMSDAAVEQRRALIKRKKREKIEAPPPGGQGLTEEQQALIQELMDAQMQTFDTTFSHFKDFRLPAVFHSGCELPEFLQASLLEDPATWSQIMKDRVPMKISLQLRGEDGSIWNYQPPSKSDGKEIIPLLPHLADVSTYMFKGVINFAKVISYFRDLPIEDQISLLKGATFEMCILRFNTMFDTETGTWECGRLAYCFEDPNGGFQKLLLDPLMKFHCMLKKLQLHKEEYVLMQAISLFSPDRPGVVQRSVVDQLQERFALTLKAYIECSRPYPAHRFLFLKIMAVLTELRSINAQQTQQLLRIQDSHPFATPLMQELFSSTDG
Procedure, shortened: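 Transiently transfected HepG2 cells expressing a receptor-Gal4 chimera drive a GAL4-UAS reporter; 3 nM 6-alpha-fluorotestosterone included. Reporter mRNA read 24 h post-dose by RT-PCR and capillary electrophoresis; gain of signal relative to DMSO.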

[8] = biological target: frog Thyroid hormone Receptor alpha (TRa), thra-a (gene 397942) (UniProt P15204); assay: ATG_frTRa_XSP1: Attagene TRANS-FACTORIAL Multi-Species (XSP1) HepG2 Assay for frog Thyroid hormone Receptor alpha (TRa) (AID 2283804)
Chain of frog Thyroid hormone Receptor alpha (TRa), thra-a (gene 397942) (P15204 whole entry, looked up, the tested form may be a part): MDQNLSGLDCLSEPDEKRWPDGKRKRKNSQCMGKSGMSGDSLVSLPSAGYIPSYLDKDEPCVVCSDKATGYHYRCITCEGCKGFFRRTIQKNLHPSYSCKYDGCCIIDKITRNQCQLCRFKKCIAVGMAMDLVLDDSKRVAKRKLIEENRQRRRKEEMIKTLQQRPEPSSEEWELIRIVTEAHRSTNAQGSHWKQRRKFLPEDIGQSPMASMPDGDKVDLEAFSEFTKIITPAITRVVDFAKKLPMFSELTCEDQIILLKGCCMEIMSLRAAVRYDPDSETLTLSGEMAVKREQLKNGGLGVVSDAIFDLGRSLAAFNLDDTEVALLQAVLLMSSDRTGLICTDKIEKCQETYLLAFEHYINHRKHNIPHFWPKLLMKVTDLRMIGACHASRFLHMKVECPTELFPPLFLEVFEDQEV
Procedure, shortened: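 HepG2 cells transiently transfected with frog TRa-GAL4 chimeric reporter units, dosed 24 hr with 3 nM 6-alpha-fluorotestosterone present; reporter mRNA quantified by RT-PCR, fluorescent labelling and capillary electrophoresis, gain of signal versus DMSO.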

[9] = biological target: human Thyroid hormone Receptor alpha (TRa), THRA (gene 7067) (UniProt P10827); assay: ATG_hTRa_XSP1: Attagene TRANS-FACTORIAL Multi-Species (XSP1) HepG2 Assay for human Thyroid hormone Receptor alpha (TRa) (AID 2283805)
Chain of human Thyroid hormone Receptor alpha (TRa), THRA (gene 7067) (P10827 whole entry, looked up, the tested form may be a part): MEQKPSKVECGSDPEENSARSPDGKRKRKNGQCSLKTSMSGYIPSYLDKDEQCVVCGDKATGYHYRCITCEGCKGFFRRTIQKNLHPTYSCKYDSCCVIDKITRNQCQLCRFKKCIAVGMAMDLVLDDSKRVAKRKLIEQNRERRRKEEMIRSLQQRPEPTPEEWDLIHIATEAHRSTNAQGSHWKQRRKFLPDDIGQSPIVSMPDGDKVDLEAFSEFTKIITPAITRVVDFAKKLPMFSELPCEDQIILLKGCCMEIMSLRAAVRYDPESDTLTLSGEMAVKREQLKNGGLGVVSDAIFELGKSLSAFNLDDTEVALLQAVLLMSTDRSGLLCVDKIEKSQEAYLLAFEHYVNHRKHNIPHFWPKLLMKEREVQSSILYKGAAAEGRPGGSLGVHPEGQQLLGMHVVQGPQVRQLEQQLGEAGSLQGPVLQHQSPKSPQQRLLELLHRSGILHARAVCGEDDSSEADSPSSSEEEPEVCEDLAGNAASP
Procedure, shortened: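 HepG2 cells transiently transfected with GAL4-UAS reporter units expressing chimeric NR-Gal4 proteins, dosed 24 hours with 3 nM 6-alpha-fluorotestosterone present. Reporter mRNA measured by RT-PCR and capillary electrophoresis; gain of signal fitted versus DMSO.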

[10] = tested on: turtle Thyroid Hormone Receptor, alpha (TRa), gene 101949057; assay: ATG_trTRa_XSP1: Attagene TRANS-FACTORIAL Multi-Species (XSP1) HepG2 Assay for turtle Thyroid Hormone Receptor, alpha (TRa) (AID 2283806)
Procedure, shortened: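 HepG2 cells transiently transfected with GAL4-UAS reporter units and chimeric receptor-Gal4 constructs, with 3 nM 6-alpha-fluorotestosterone present. Reporter mRNA was quantified 24 h after dosing by RT-PCR, 6-FAM labelling and capillary electrophoresis; gain of signal versus DMSO.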

[11] = biological target: human Thyroid hormone Receptor beta (TRb), THRB (gene 7068) (UniProt P10828); assay: ATG_hTRb_XSP1: Attagene TRANS-FACTORIAL Multi-Species (XSP1) HepG2 Assay for human Thyroid hormone Receptor beta (TRb) (AID 2283808)
Chain of human Thyroid hormone Receptor beta (TRb), THRB (gene 7068) (P10828 whole entry, looked up, the tested form may be a part): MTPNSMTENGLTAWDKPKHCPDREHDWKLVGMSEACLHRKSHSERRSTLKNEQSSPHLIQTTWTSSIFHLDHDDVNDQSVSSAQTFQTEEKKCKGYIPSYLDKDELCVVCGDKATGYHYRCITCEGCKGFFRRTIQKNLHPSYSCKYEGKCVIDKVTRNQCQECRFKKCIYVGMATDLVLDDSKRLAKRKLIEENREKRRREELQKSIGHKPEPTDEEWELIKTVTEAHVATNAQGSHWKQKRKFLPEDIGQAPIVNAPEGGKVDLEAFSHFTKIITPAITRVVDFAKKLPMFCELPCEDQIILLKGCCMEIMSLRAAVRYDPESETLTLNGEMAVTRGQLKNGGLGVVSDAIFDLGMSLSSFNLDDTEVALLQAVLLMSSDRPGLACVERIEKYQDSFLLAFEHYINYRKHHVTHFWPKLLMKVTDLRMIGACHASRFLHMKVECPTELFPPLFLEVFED
Procedure, shortened: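 HepG2 cells transiently transfected with reporter units driving GAL4-UAS reporters for chimeric NR-Gal4 proteins; 24 h chemical exposure with 3 nM 6-alpha-fluorotestosterone present. Reporter mRNA quantified by RT-PCR and capillary electrophoresis, gain of signal versus DMSO.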

[12] = biological target: zebrafish Thyroid Hormone Receptor beta (TRb), thrb (gene 30607) (UniProt Q9PVE4); assay: ATG_zfTRb_XSP1: Attagene TRANS-FACTORIAL Multi-Species (XSP1) HepG2 Assay for zebrafish Thyroid Hormone Receptor beta (TRb) (AID 2283809)
Chain of zebrafish Thyroid Hormone Receptor beta (TRb), thrb (gene 30607) (Q9PVE4 whole entry, looked up, the tested form may be a part): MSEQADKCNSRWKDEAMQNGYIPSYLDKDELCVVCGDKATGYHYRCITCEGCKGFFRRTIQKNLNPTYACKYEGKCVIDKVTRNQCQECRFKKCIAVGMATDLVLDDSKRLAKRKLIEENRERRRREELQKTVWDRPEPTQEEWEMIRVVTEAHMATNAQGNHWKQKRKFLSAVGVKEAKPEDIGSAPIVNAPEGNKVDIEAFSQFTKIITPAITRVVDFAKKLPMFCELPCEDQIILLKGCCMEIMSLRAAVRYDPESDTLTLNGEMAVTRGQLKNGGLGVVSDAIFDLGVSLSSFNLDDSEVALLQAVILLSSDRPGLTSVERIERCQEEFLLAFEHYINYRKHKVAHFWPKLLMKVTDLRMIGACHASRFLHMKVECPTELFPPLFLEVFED
Procedure, shortened: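 HepG2 cells transiently transfected with multiplexed GAL4-UAS reporter units expressing chimeric zebrafish TRb–Gal4. Dosed 24 h with 3 nM 6-alpha-fluorotestosterone present; reporter mRNA measured by RT-PCR, HpaI digestion and capillary electrophoresis; gain of signal versus DMSO.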

[13] = ATG_XTT_Cytotoxicity_XSP1: Cytotoxicity Assessment in the Attagene TRANS-FACTORIAL Multi-Species (XSP1) HepG2 Assay (AID 2283810)
Procedure, shortened: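 XTT viability readout taken at 24 hours post-dosing in HepG2 liver cells co-treated with 3 nM 6-alpha-fluorotestosterone. Signal loss relative to DMSO controls reflects cytotoxicity.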

[14] = ATG_M_06_XSP2: Attagene TRANS-FACTORIAL Multi-Species (XSP2) HepG2 Assay for M06 Transcription Factor (Internal Marker) (AID 2283811);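 further: hits are increases in signal above the DMSO baseline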
Procedure, shortened: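 HepG2 cells transiently transfected with GAL4-UAS multi-reporter constructs, dosed 24 h with 3 nM 6-alpha-fluorotestosterone plus 1.5 nM norgestrel present to stimulate androgen receptor. Reporter mRNA quantified by RT-PCR, 6-FAM labelling, HpaI digestion and capillary electrophoresis; gain-of-signal fitted versus DMSO baseline.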

[15] = tested on: turtle Androgen Receptor (AR), gene 101947425; assay: ATG_trAR_XSP1: Attagene TRANS-FACTORIAL Multi-Species (XSP1) HepG2 Assay for turtle Androgen Receptor (AR) (AID 2283786)
Procedure, shortened: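 HepG2 cells transiently transfected with a turtle AR–GAL4 chimera and GAL4-UAS reporter, co-treated with 3 nM 6-alpha-fluorotestosterone for partial stimulation. Reporter mRNA is quantified at 24 h by RT-PCR and capillary electrophoresis, gain-of-signal versus DMSO.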

[16] = biological target: GAL4 Transcription Factor (Internal Marker), GAL4 (gene 855828) (UniProt P04386); assay: ATG_GAL4_XSP1: Attagene TRANS-FACTORIAL Multi-Species (XSP1) HepG2 Assay for GAL4 Transcription Factor (Internal Marker) (AID 2283789)
Procedure, shortened: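 HepG2 cells transiently transfected with multiplexed GAL4-UAS reporter units were exposed for 24 h with 3 nM 6-alpha-fluorotestosterone present. Reporter mRNA was quantified by RT-PCR, FAM labelling, HpaI digestion and capillary electrophoresis; background-control readout, gain-of-signal versus DMSO.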

[17] = ATG_M_19_XSP1: Attagene TRANS-FACTORIAL Multi-Species (XSP1) HepG2 Assay for M19 Transcription Factor (Internal Marker) (AID 2283798)
Procedure, shortened: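 HepG2 cells transiently transfected with multiplexed GAL4-UAS reporter units, dosed 24 h with 3 nM 6-alpha-fluorotestosterone present for partial AR stimulation. Reporter mRNA measured by RT-PCR with capillary electrophoresis; gain-of-signal fitted relative to DMSO.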

[18] = ATG_M_32_XSP1: Attagene TRANS-FACTORIAL Multi-Species (XSP1) HepG2 Assay for M32 Transcription Factor (Internal Marker) (AID 2283799)
Procedure, shortened: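 HepG2 cells transiently transfected with multi-species TRANS reporter units, dosed 24 h with 3 nM 6-alpha-fluorotestosterone present. Internal-marker reporter mRNA quantified by RT-PCR and capillary electrophoresis; positive-direction fit versus DMSO.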

[19] = biological target: AR (gene 367) (UniProt P10275); assay: ACEA_AR_antagonist_80hr: ACEA Biosciences xCELLigence Real-Time Cell Analysis on Androgen Receptor Antagonism for Proliferation (AID 2283787);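 further: 22Rv1 human prostate cancer cells with growth followed by electrical impedance; hits lower the impedance growth signal relative to DMSO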
Chain of AR (gene 367) (P10275 whole entry, looked up): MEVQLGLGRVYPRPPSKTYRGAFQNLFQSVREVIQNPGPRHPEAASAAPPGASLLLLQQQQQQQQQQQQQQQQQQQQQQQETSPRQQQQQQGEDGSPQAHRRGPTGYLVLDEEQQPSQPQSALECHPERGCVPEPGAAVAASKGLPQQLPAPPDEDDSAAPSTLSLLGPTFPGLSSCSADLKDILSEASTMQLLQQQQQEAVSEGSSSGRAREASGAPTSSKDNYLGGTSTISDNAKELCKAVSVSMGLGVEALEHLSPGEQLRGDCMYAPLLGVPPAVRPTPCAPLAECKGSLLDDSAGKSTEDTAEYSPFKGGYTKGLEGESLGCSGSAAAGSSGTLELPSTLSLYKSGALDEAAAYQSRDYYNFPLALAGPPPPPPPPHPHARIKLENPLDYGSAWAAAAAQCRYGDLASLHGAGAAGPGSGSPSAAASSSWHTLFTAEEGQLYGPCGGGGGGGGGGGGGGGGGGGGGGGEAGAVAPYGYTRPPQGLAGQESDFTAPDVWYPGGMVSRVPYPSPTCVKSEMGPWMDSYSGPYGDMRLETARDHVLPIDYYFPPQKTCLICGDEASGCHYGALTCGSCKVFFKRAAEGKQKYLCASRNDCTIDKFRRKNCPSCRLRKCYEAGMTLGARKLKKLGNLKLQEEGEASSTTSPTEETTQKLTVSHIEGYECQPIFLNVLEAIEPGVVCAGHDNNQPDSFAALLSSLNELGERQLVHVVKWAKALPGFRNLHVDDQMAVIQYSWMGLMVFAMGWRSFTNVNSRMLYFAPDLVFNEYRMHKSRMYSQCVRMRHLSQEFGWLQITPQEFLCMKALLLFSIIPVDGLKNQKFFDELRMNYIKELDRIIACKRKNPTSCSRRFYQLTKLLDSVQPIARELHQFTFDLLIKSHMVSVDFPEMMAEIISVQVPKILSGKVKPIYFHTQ
Procedure, shortened: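 Impedance readout (RT-CES), 80 h post-dose; loss-of-signal vs DMSO baseline. 22Rv1 cells in assay medium. Compounds: 8-pt 1:4 series, max 100 uM final, up to 0.5% DMSO; n = 2.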

[20] = biological target: zebrafish Thyroid Hormone Receptor alpha (TRa), thraa (gene 30670) (UniProt Q98867); assay: ATG_zfTRa_XSP1: Attagene TRANS-FACTORIAL Multi-Species (XSP1) HepG2 Assay for zebrafish Thyroid Hormone Receptor alpha (TRa) (AID 2283807)
Procedure, shortened: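 HepG2 cells transiently transfected with GAL4-UAS reporter units including a zebrafish TRa–Gal4 chimera, dosed 24 h with 3 nM 6-alpha-fluorotestosterone present. Reporter mRNA quantified by RT-PCR and capillary electrophoresis; gain versus DMSO.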

CCN(CC)C(=O)C(C)Oc1cccc2ccccc12 (stereo not drawn)
AC50 [1]: 100 µM (active) | outcome [2]: inactive | outcome [3]: inactive | AC50 [4]: 48.4 µM (active) | outcome [5]: inactive | AC50 [6]: 20.7 µM (active) | AC50 [7]: 1.27 µM (active) | outcome [8]: inactive | outcome [9]: inactive | outcome [10]: inactive | outcome [11]: inactive | outcome [12]: inactive | outcome [13]: inactive | outcome [14]: inactive

CC1(C)C(C=C(Cl)Cl)C1C(=O)OC(C#N)c1cccc(Oc2ccccc2)c1 (stereo not drawn)
outcome [15]: inactive | AC50 [1]: 66.8 µM (active) | outcome [16]: inactive | outcome [17]: inactive | outcome [18]: inactive | AC50 [4]: 4.23 µM (active) | AC50 [5]: 3.54 µM (active) | AC50 [6]: 13.5 µM (active) | AC50 [7]: 0.579 µM (active) | outcome [10]: inactive | outcome [11]: inactive | outcome [12]: inactive | outcome [14]: inactive

Nc1c(Cl)c(F)nc(OCC(=O)O)c1Cl
outcome [19]: inactive

N#Cc1c[nH]cc1-c1cccc2c1OC(F)(F)O2
outcome [14]: inactive

CC(C)NC(=O)N1CC(=O)N(c2cc(Cl)cc(Cl)c2)C1=O
outcome [16]: inactive | outcome [17]: inactive | outcome [18]: inactive | AC50 [4]: 31.3 µM (active) | AC50 [6]: 30.4 µM (active) | AC50 [7]: 12 µM (active) | outcome [8]: inactive | outcome [10]: inactive | outcome [11]: inactive | outcome [12]: inactive | outcome [13]: inactive | outcome [14]: inactive

CC1(C)CCC(=Cc2ccc(Cl)cc2)C1(O)Cn1cncn1 (stereo not drawn)
AC50 [19]: 13.1 µM (active) | AC50 [1]: 46.6 µM (active) | outcome [2]: inactive | outcome [3]: inactive | outcome [17]: inactive | outcome [18]: inactive | outcome [4]: inactive | outcome [6]: inactive | AC50 [7]: 5.78 µM (active) | outcome [8]: inactive | outcome [9]: inactive | outcome [10]: inactive | outcome [20]: inactive | outcome [11]: inactive | outcome [12]: inactive | outcome [13]: inactive

COC(=O)N(C(=O)N1CO[C@@]2(C(=O)OC)Cc3cc(Cl)ccc3C2=N1)c1ccc(OC(F)(F)F)cc1
AC50 [19]: 40 µM (active)

Reference: PubChem BioAssay (EPA / NIEHS)
